The list is not random: actives were taken first. Their share in the collection is about 9.9%.
SW480 rereplic – A quantitative high throughput screen for small molecules that induce DNA re-replication in SW480 colon adenocarcinoma cells. Potency, µM (top dose mostly 46.1 µM), for the others: top-dose re-replication activation, hits mostly activators. AID 624297, 2012. SW480 DNA re-replication, Hoechst DNA content imaging, 48 h. 1.8% of 340,000 active; further: potency means the concentration at half of the fitted maximal effect; % of control where 0% means no effect; nearly all actives have a fitted effect of over 55% in size
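Hoechst fluorescence of nuclei (405 nm excitation, 500-530 nm emission) measured by plate-scanning imager after 48 hr compound exposure at 37 C; re-replication scored as increased number of nuclei with elevated intensity.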
KB-V1 cytotox – qHTS assay for MDR1-selective chemotherapeutics: Primary screen using the drug-selected MDR subline cells KB-V1; KB-V1 MDR cells viability, CellTiter-Glo, 72 h; 3.4% of 400,000 active; Potency, µM (doses to about 46.1 µM), hits mostly cytotoxic; AID 1347076, 2019; further: potency means the concentration at half of the fitted maximal effect; on the % scale 0 is the no-effect control and ±100 the full control effect; nearly all actives have a fitted effect of over 60% in size
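KB-V1 MDR subline cells in DMEM (phenol-red free, 10% FBS) exposed to compounds in qHTS concentration series for 72 h at 37 degrees C. Viability read by CellTiter-Glo luminescence; concentration-effect curves fitted after normalization and correction.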
IL-1B inflam inh – qHTS for Inhibitors of Inflammasome Signaling: IL-1-beta AlphaLISA Primary Screen. 4.7% of 360,000 active. AID 743279, 2014. THP-1 LPS/ATP IL-1B secretion, AlphaLISA, 16 h; hits give low values. activity change, % at 57.5 µM; in the data active means activity change below about -50%; inconclusive means mostly about -30% to -49%; further: on the % scale 0 is the no-effect control and ±100 the full control effect
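Secreted IL-1B measured by AlphaLISA bead assay after 16 h compound exposure of THP-1 cells; compounds (final up to 57.5 uM) added 1 h before LPS (250 ng/mL) and ATP (1.25 mM) stimulation; lower signal means less secretion.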
MCF10A rereplic – A quantitative high throughput screen for small molecules that induce DNA re-replication in MCF 10a normal breast cells; MCF 10A DNA re-replication, Hoechst nuclear intensity, 48 h; Potency, µM (titrated, usually from 46.1 µM), inactives show at the highest dose activity, positive = re-replication, hits mostly activators; 2.9% of 350,000 active; AID 624296, 2012; further: potency means the concentration at half of the fitted maximal effect; % of control where 0% means no effect; nearly all actives have a fitted effect of over 50% in size
KB-3-1 cytotox – qHTS assay for MDR1-selective chemotherapeutics: Primary screen using the parental adenocarcinoma cell KB-3-1. AID 1347075, 2019. Potency, µM (doses to about 46.1 µM), actives largely listed as cytotoxic. 1.4% of 400,000 active. KB-3-1 viability, CellTiter-Glo ATP luminescence, 72 h; further: potency means the concentration at half of the fitted maximal effect; on the % scale 0 is the no-effect control and ±100 the full control effect; nearly all actives have a fitted effect of over 60% in size
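Parental KB-3-1 viability, qHTS format: 72 h compound exposure, 37 °C; CellTiter-Glo; media-only wells and DMSO plates as controls; concentration-effect fits on corrected data.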
The depositor's hits bear a star; i = inactive; ? = inconclusive; nt = no result shown; [ ] = dose if it differs, or a comment. Unless noted, the call rests on the fitted dose curve; in most records, active means well fitted curve in the direction sought with a large enough effect; inconclusive means small, poorly fitted or top-dose-only effect, or another doubt; inactive means no such curve, though single readings can be large; an effect the other way counts as inactive or inconclusive.

SMILES | SW480 rereplic | KB-V1 cytotox | IL-1B inflam inh | MCF10A rereplic | KB-3-1 cytotox
C[C@H](NC(=O)c1ncn(Cc2ccccc2)c1C(=O)N[C@@H](C)c1ccccc1)c1ccccc1 | 6% | i | 15 | 3% | i
Cc1cc(C)c(NC(=O)CSc2nc(=O)n(Cc3cccnc3)c3c2CCC3)c(C)c1 | nt | i | nt | nt | i
C(=Nc1ccc(/C=C/c2ccnc3ccccc23)cc1)c1ccc2c(c1)OCO2 | nt | i | nt | nt | i
CCc1ccc(OCCOC(=O)Nc2ccccc2)cc1 | 8% | i | -18 | ? | i
CCCCC[C@@H](/C=C/C1C(=O)C=C[C@H]1C/C=C\CCCC(=O)O)OC(C)=O (stereo partly specified) | -37%[9.22 µM] | i | -77* | ? | i
Cc1ccc(S(=O)(=O)N2CCC(c3ccncc3)CC2)c(C)c1 | nt | i | nt | nt | 21µM*
COc1ccc(N2CCN(C(=O)CCc3c(C)nc4cc(-c5cccc(F)c5)nn4c3C)CC2)cc1 | nt | i | nt | nt | i
O=C1ON=C(c2ccccc2)/C1=C/c1ccccc1 | -4% | i | -75* | -2% | i
CCCCCCCCN1C(=O)[C@H](CC(=O)NCCCOCCCC)C[C@@]2(C(=O)OC)CC(C)(C)CC=C12 | nt | 23µM* | -11 | nt | 18µM*
Cc1ccc(N2C(=O)NC(NC(=O)C3CC3)(C(F)(F)F)C2=O)cc1 (stereo unspecified) | -1% | i | -8 | 3% | i
CCOC(=O)c1c(-n2c(C)cc(C=O)c2C)sc2c1CCCC2 | ? | ? | -56* | ? | i
COc1ccc(-[n+]2c(C)cc(/C=C3\Sc4ccccc4N3C)cc2C)cc1 | 18µM* | ? | -94* | ? | ?
COc1ccccc1NC(=O)C1=C(C)Nc2nc(SCc3ccccc3)nn2C1c1cccc(O)c1 (stereo unspecified) | nt | i | nt | nt | i
CCOC(=O)N1CCN(C(=O)/C(=C/c2ccc(F)cc2)NC(=O)c2ccccc2)CC1 | 0% | nt | 14 | 17% | nt
Cc1cccc(N2CCN(C(=O)c3[nH]c(C(F)(F)F)nc3-c3ccccc3)CC2)c1C | nt | ? | 128 | nt | 2.3µM*
CC1(C)N=C(SCC(=O)Nc2ccc(Cl)cc2Cl)C(c2ccccc2)=N1 | 3% | 21µM* | -87* | ? | i
Cc1ccc(N2CCN(C(=O)NC3CCCCC3)CC2C)cc1 (stereo unspecified) | -30% | i | 0 | ? | i
COC(=O)c1ccc(OCC2c3cc(OC)c(OC)cc3CCN2C(=O)Cc2ccc(OC)cc2)cc1 (stereo unspecified) | nt | ? | nt | nt | i
O=c1[nH]c(CSc2nc(-c3ccc(F)cc3)cs2)nc2ccccc12 | -4% | 5.8µM* | 8 | 11% | i
O=C(CN1c2cccc3cccc(c23)S1(=O)=O)Nc1ccccc1Br | 0% | ? | 43 | -1% | i
CC(=O)c1c(C)[nH]c(C(=O)NNC(=O)COc2ccc(Cl)cc2C)c1C | -20% | i | -29 | 7.1µM* | i
CCc1ccc(C(C)NC(=O)C2(C)CC2(Br)Br)cc1 (stereo unspecified) | -6% | i | -61* | 14% | i
COc1ccc(S(=O)(=O)N2CCC(C(=O)NN3CCCCC3)CC2)cc1 | nt | i | 19 | nt | i
O=C(Nc1ccccn1)c1ccc(-c2ccccc2)cc1 | 20% | i | -59* | 21% | i
COc1cccc(C2CC(=O)Nc3c2c(=O)n(C)c2ncnn32)c1OC (stereo unspecified) | nt | i | nt | nt | i
SMILES | SW480 rereplic | KB-V1 cytotox | IL-1B inflam inh | MCF10A rereplic | KB-3-1 cytotox
O=C1C(=O)N(C2CCCC2)C(=O)N1Cc1c(F)cccc1Cl | 0% | i | 1 | 1% | i
O=C(/C=C/Sc1ccccc1)c1ccccc1 | 21µM* | i | -104* | 5.2µM* | i
N#CCn1c(CN2CCCC2)nc2ccccc2c1=O | 5% | i | 12 | 6% | i
O=c1[nH]c(=O)n([C@@H]2C[C@H](O)[C@H](CO)O2)cc1I | -13%[20.6 µM] | nt | nt | 6%[20.6 µM] | nt
O=C(O)CCCCCn1c(O)c(C=C2N=c3ccccc3=N2)sc1=S | 4% | i | 2 | 28% | i
Cc1ccc(C)c(CNC(=O)CN2C(=O)CSc3ccc(S(=O)(=O)N(C)C)cc32)c1 | nt | i | nt | nt | i
O=[N+]([O-])c1ccc(C[n+]2cccc3ccccc32)cc1 | -7% | i | 28 | -13% | i
COc1ccccc1NC(=O)Nc1nc(C(N)CC(C)C)cs1 (stereo unspecified) | nt | i | -57* | nt | i
Cc1oc(-c2ccc(Cl)cc2)nc1CN1CCCC(C(=O)NCc2ccco2)C1 (stereo unspecified) | 7% | ? | -51* | -1% | ?
CCOc1ccc(/C=N/Nc2ccc(Cl)nn2)c(O)c1 | 0.18µM* | ? | 67 | ? | ?
COc1ccc(C(=O)NC(=S)Nc2ccc(CN3CCOCC3)cc2)cc1Cl | -4% | i | -11 | 0% | i
Cc1nnsc1C(=O)NC1CCCc2c1cnn2-c1ccc(C(C)(C)C)cc1 (stereo unspecified) | ? | ? | -29 | ? | ?
Cc1cc(C(=O)CSc2ncccn2)c(C)n1Cc1ccco1 | 1% | i | 6 | 9% | i
CCC(C)NCCCCOc1ccc(Cl)cc1C (stereo unspecified) | ? | 16µM* | ? | ? | i
COC(=O)c1sccc1N/N=C/c1ccc(OC)c(OC)c1OC | 11% | ? | -14 | 23µM* | i
CC(C)(C)c1ccc(-c2cc(-c3ccccc3O)[nH]n2)cc1 | ? | ? | -99* | 9.2µM* | ?
Cc1ccc2c(c1)c(N=O)c(O)n2Cc1ccc(Cl)cc1 | 15% | ? | -73* | 1% | i
O=C(Cc1ccccc1F)Nc1ccc(S(=O)(=O)N2CCCC2)cc1 | ? | ? | -51* | 7% | i
COc1ccc(-c2c(C)oc3ccc(C)cc23)cc1 | 13% | i | 25 | ? | i
COC(=O)c1cccc(C(=O)N2CCCC(CCC(=O)N(C)CCc3ccccn3)C2)c1 (stereo unspecified) | 0% | i | 7 | -2% | i
CCCCCCn1c(SCCCC)nc2c1c(=O)[nH]c(=O)n2C | 0% | i | 3 | 5% | i

Assay outcomes deposited in PubChem by National Center for Advancing Translational Sciences (NCATS).
